Assay outcomes (PubChem)
Sampled rows, rich in hits. Any-hit rate of the full collection: about 9.4%.
FLuc modulator: qHTS profiling assay for firefly luciferase inhibitor/activator using purifed enzyme and Km concentrations of substrates (counterscreen for miR-21 project). Luciferin 4-monooxygenase (Photinus pyralis), P08659. purified FLuc, Km substrates, luminescence inhibition. Potency, µM (highest dose often 57.5 µM), for the others: at the top dose activity change, negative = inhibition, hits mostly inhibitors. 360,000 tested, 6.9% active;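 also: plate controls were vehicle for no effect and reference inhibitor for full effect; nearly all actives have a fitted effect of over 55% in size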
Target sequence (P08659 whole entry, looked up): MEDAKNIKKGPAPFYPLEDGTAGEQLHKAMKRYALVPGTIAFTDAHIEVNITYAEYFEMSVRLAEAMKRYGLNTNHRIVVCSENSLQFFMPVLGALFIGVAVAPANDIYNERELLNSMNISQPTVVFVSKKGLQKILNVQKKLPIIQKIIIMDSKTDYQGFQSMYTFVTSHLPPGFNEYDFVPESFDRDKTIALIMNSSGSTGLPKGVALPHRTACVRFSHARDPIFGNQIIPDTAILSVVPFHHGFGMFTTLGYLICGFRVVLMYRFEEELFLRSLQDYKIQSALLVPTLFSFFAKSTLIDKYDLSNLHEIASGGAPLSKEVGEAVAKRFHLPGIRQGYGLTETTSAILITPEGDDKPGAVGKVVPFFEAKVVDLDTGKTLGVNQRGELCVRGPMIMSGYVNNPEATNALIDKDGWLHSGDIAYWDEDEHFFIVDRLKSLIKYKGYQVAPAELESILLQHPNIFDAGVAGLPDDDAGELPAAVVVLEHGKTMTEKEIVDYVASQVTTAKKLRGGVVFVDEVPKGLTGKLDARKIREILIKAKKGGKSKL
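Purified P. pyralis luciferase (10nM final) with 10uM D-luciferin and 10uM ATP (Km levels) in 50mM Tris acetate pH 7.5, 10mM Mg acetate, 0.01% Tween-20, 0.05% BSA; qHTS 6-point titration, ~60 µM downward; luminescence read.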
SMN2 splice up: qHTS Assay for Enhancers of SMN2 Splice Variant Expression; AID 1458, 2008; HEK293 SMN2-luciferase splicing reporter, luminescence, 30-36 h; Potency, µM (top dose mostly 46.1 µM), without a hit: top-dose activity change, positive = activation, hits mostly activators; 210,000 tested, 2.8% active; also: % of control where 0% means no effect; nearly all actives have a fitted effect of over 55% in size
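qHTS luciferase splicing reporter: luminescence rises when SMN2 exon 7 is included in transfected HEK293 cells. Compound exposure lasted 30-36 h at 37C, with 4.5 mM final sodium butyrate as control, followed by a ONE-Glo read.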
NPC1 promoter act: qHTS Assay for NPC1 Promoter Activators | Huh7 NPC1 promoter luciferase reporter, 24 h | Potency, µM (series often up to 9.22 µM), inactives show top-dose activation, most hits filed as activators | 320,000 tested, 2.4% active | AID 485313, 2010; also: % of control where 0% means no effect; nearly all actives have a fitted effect of over 60% in size
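Luciferase expression driven by the NPC1 promoter was measured in stably transfected Huh7 cells after a 24 h compound incubation, using a luciferase reagent and a luminescence read.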
ELG1 DNA repair: qHTS screen for small molecules that inhibit ELG1-dependent DNA repair in human embryonic kidney (HEK293T) cells expressing luciferase-tagged ELG1 | Potency, µM (titrated, usually from 46.1 µM), without a hit: top-dose activity change, negative = inhibition, hits mostly inhibitors | 330,000 tested, 2.3% active | HEK293T ELG1-luciferase reporter, luminescence, 16 h; DNA damage induced by 5-fluorouridine | AID 504467, 2011; also: % is scaled to controls: 0 for no effect and ±100 for the full control effect; nearly all actives have a fitted effect of over 55% in size
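Overnight (16 hr) co-exposure of 2,000 cells/well to 5-fluorouridine and compound at 37 °C preceded detection. Luciferase was quantified via ONE-Glo luminescence; loss of signal denotes inhibition.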
Rab9 prom act: qHTS Assay for Rab9 Promoter Activators. 320,000 tested, 2.8% active. Huh7 Rab9 promoter-luciferase reporter, luminescence, 24 h. Potency, µM (highest dose often 9.22 µM), for the others: at the top dose activation, negative = inhibition, usual class: activators. AID 485297, 2010; also: % of control where 0% means no effect; nearly all actives have a fitted effect of over 60% in size
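Using Huh7 cells stably transfected with Rab9 promoter–luciferase, compounds were incubated 24 h at 37 °C, 5% CO2; luciferase luminescence was read 10 min after reagent addition.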
ELG1 genotoxic: qHTS screen for small molecules that induce genotoxicity in human embryonic kidney (HEK293T) cells expressing luciferase-tagged ELG1. HEK293T ELG1-luciferase reporter, luminescence, 16 h. Potency, µM (series often up to 46 µM), inactives show top-dose activity change, positive = activation, actives largely listed as activators. 330,000 tested, 1.3% active. AID 504466, 2011; also: % of control where 0% means no effect; nearly all actives have a fitted effect of over 60% in size
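DMSO vehicle served as control against compound-treated ELG1-luciferase HEK293T cells; exposure lasted 16 hr at 37 °C and 5% CO2, followed by ONE-Glo luminescence detection after 30 min.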
An asterisk follows results filed as active; ? = inconclusive; . = no result given; [ ] = remark or other dose. Calls follow the shape of the dose curve; as a rule, active = well fitted curve in the direction sought with a large enough effect; inconclusive = small, poorly fitted or top-dose-only effect, or another doubt; inactive = no such curve, though single readings can be large; an effect the other way counts as inactive or inconclusive. Potency is read from the fitted curve at half-maximal effect.

SMILES	FLuc modulator	SMN2 splice up	NPC1 promoter act	ELG1 DNA repair	Rab9 prom act	ELG1 genotoxic
CCN(CC)S(=O)(=O)c1ccc(N2CCOCC2)c(NC(=O)Cc2ccccc2F)c1	-2%	-2%[1.84 µM]	-1%	18µM*	-4%	-5%
Cc1cc(C)c(Cn2cnc3nc4c(cc3c2=O)CCCC4)c(C)c1	-16%	.	.	.	.	.
COC(=O)N/N=C/c1c(C)nn(-c2cccc(Cl)c2)c1Cl	?	13%	-17%	26%	-5%	10%
COc1cc(NC(=O)C2CCN(S(=O)(=O)c3c(C)noc3/C=C/c3c(C)cc(C)cc3C)CC2)cc(OC)c1	1%	.	.	.	.	.
CC1CN(C(=O)c2cn3ccccc3n2)CC(C)O1 (configuration not stated)	12µM*	-6%	2%	?	-3%	-1%
Cc1ccc(SCC(=O)NCCN2C(=O)CSC2=O)cc1C	-5%	-7%	12%	0%	11%	2%
CCOC(=O)c1ccc2nc3c(cc2c1)CCS3	19µM*	11%	?	?	19%	?
CC(=O)Nc1ccc2c(c1)/C(=C/c1ccc([N+](C)(C)C)cc1)c1ccccc1-2	.	-6%[9.22 µM]	.	.	.	.
Cc1cccc(/C=N/NC(=O)c2ccc(Br)cc2)c1	3.4µM*	?	14%	?	?	?
CCOC(=O)c1cn(CC)c2c(ccc3ccccc32)c1=O	24µM*	.	22%	?	19%	12%
NC(=O)C1CC(=O)N(c2ccc(OCC(=O)Nc3ccccc3F)cc2)C1 (configuration not stated)	17µM*	.	?	?	2.2µM*	?
COc1ccc(Cl)cc1NC(=O)N1CCC(CN2CCc3ccccc3C2)CC1	-6%	.	.	.	.	.
C/C(=N\NC(=O)c1cc(Br)ccc1O)c1ccccn1	17µM*	.	?	?	?	21µM*
Cc1cc(=O)n2[nH]c(C)cc2n1	2%	-15%	-4%	-8%	3%	0%
O=C(CSc1nnc(-c2c[nH]c3ccccc23)o1)N(Cc1ccccc1)c1ccc(F)cc1	-11%	-75%	-2%	21µM*	-2%	-12%
O=C(O)CC(SCC(=O)Nc1ccc(Cl)c(S(=O)(=O)N2CCOCC2)c1)C(=O)O (configuration not stated)	0%	.	3%	?	3%	0%
Cc1cc(N2CCCCC2)nc2ccc(NC(=O)/C=C/c3ccccc3OC(C)C)cc12	-1%	7%	.	.	.	.
COc1ccc(-c2nc(CNS(=O)(=O)c3cc(OC)ccc3OC)cs2)cc1	4%	-22%	-1%	16µM*	-1%	-9%
COc1ccc(CCCc2nc3ccccc3[nH]2)cc1	?	.	-2%	5%	-3%	-4%
COc1ccc(/C=N/c2c(-c3ccc(OC)cc3)nc3n2CCS3)cc1	1.9µM*	9%	-4%	-13%	18%	2%
CCOC(=O)c1csc(NC(=O)c2ccccc2)n1	12µM*	11µM*	3.2µM*	?	1.8µM*	8.2µM*
COc1cccc(CNC(=O)CCn2nc(C)c3c(C)n(-c4ccccc4)nc3c2=O)c1	-3%	.	.	.	.	.
CCc1ccc(NC(=O)CN(Cc2ccccc2)S(=O)(=O)c2ccc3nc(C)sc3c2)cc1	-3%	.	.	.	.	.
COc1ccc(Nc2cc(C)c3cc(NC(=O)COc4cccc(C)c4)ccc3n2)cc1	-2%	.	.	.	.	.
CCC1=C2CC[C@H]3C(=O)N(c4ccccc4)C(=O)[C@H]3[C@H]2[C@@]2(Cc3ccccc3)C(=O)N(CC(=O)OC)C(=O)N2C1=O	.	8%	.	.	.	.
CCCC[C@@H]1C[C@H]1C(NC(=O)c1ccco1)c1ccc(Cl)cc1 (some centres not stated)	.	-34%	.	.	.	.
C/C=C/c1ccc(OC(C)=O)c(OC)c1	-3%	-29%	-1%	12%	1%	1%
